Assay outcomes from PubChem.
A selection: hits, their analogues and other compounds. The true share with any hit is near 6.3%.
ATXN viability: viability counter-screen for ATXN expression inhibitors; S2 cells (HEK-293 line with an ATXN2-luciferase reporter) viability, CellTiter-Fluor protease fluorescence, 24 h; Potency, µM (top dose mostly 56.7 µM), most hits filed as cytotoxic; 0.49% of 400,000 active; AID 651635; also: nearly all actives have a fitted effect of over 40% in size
TGFb SMAD3 inh: inhibitors of TGF-b signaling; HepG2 CAGA-GFP TGF-b/SMAD3 reporter, GFP fluorescence, 18 h; TGF-beta stimulated, 500 pg/mL final; Potency, µM (series often up to 46.1 µM), without a hit: top-dose activity, negative = inhibition, actives largely listed as inhibitors; 1.2% of 410,000 active; AID 588855; also: % is scaled to controls: 0 for no effect and ±100 for the full control effect; nearly all actives have a fitted effect of over 65% in size
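Cell-based qHTS in HEPG2 carrying a CAGA-GFP Smad reporter; compounds added before 500 pg/mL final TGF-beta, 18 h incubation at 37 degrees C, GFP fluorescence quantified per cell by imaging cytometry.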
Gal4-VP16 FLuc: inhibits Gal4-VP16 luciferase reporter, ROR gamma counter-screen; Potency, µM (titrated, usually from 53.6 µM), for the others: top-dose activity, negative = inhibition, actives largely listed as inhibitors; 3.5% of 310,000 active; AID 2546; Drosophila S2 Gal4-VP16 UAS-luciferase, luminescence, 20 h;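 also: Gal4-VP16 expression switched on by copper sulfate through the metallothionein promoter; % is scaled to controls: 0 for no effect and ±100 for the full control effect; nearly all actives have a fitted effect of over 50% in size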
ATXN2 expr inh: ATXN2 expression inhibition; Potency, µM (titrated, usually from 57 µM), inactives show top-dose activity change, negative = inhibition, actives largely listed as inhibitors; HEK-293 ATXN2-luciferase reporter, luminescence, 24 h; 0.72% of 360,000 active; AID 1745845; also: % is scaled to controls: 0 for no effect and ±100 for the full control effect; nearly all actives have a fitted effect of over 55% in size
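qHTS (up to 57 uM final) was run with 24 h compound exposure of reporter cells at 37 °C. Each well was multiplexed: SteadyGlo luminescence measured ATXN2-luciferase expression after a fluorogenic Gly-Phe-AFC viability readout (25 uM final).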
RORg inh: ROR gamma (mouse) transcription inhibition; 5.4% of 310,000 active; Drosophila S2 Gal4-RORgamma UAS-luciferase reporter, 20 h; AID 2551; Potency, µM (top dose mostly 53.6 µM), for the others: at the highest dose activity change, negative = inhibition, actives largely listed as inhibitors; also: % is scaled to controls: 0 for no effect and ±100 for the full control effect; nearly all actives have a fitted effect of over 60% in size
Target sequence (P51450 whole entry, looked up, the tested form may be a part): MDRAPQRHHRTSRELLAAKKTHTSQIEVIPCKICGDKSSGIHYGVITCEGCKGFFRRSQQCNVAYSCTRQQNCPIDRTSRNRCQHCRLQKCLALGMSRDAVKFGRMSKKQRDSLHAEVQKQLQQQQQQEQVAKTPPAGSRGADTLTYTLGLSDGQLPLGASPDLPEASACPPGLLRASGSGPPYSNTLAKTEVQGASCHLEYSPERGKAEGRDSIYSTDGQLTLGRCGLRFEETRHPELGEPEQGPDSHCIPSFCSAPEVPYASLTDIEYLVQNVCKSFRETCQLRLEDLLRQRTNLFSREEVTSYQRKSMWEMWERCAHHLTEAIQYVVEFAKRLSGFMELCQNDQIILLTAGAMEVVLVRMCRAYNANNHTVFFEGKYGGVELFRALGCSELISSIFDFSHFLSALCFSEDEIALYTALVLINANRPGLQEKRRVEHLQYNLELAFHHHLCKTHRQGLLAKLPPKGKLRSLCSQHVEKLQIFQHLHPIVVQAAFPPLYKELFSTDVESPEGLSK
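Luminescence from a UAS-regulated Photinus luciferase reporter in stably transfected Drosophila Schneider cells is measured; decreased signal marks ROR gamma inhibition. Fusion expression is induced by 700 uM copper sulfate for 20 hr.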
HepG2 viability: HepG2 cytotoxicity, counter-screen for TGF-b inhibitors; HepG2 CAGA-GFP viability, ATP luminescence, 18 h; Potency, µM (doses to about 46.1 µM), inactives show top-dose activity change, negative = cytotoxicity, actives largely listed as cytotoxic; 0.76% of 410,000 active; AID 588856
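HepG2 CAGA-GFP cells (1000/well, DMEM with 1% FBS) received compound, then TGF-beta at 500 pg/mL final, and were incubated 18 hours at 37 degrees C. Viability was read by CellTiter-Glo luminescence. Media-only wells were set as complete cell-killing and DMSO as no toxicity.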
Active calls of the source: *; i = inactive; ? = inconclusive; . = not tested or not shown; [ ] = dose if it differs, or a comment. Calls follow the shape of the dose curve; as a rule, active = well fitted curve in the direction sought with a large enough effect; inconclusive = small, poorly fitted or top-dose-only effect, or another doubt; inactive = no such curve, though single readings can be large; an effect the other way counts as inactive or inconclusive. Potency is read from the fitted curve at half-maximal effect.

SMILES	ATXN viability	TGFb SMAD3 inh	Gal4-VP16 FLuc	ATXN2 expr inh	RORg inh	HepG2 viability
C/C(=N\Nc1nccnc1Cl)c1ccc(O)cc1	i	0.0%	8.0%	4.0%	10.8%	-33.6%
S=C(NCc1ccc2[nH]c3c(c2c1)CCCC3)Nc1ccccc1Cl	i	?	8.91µM*	-25.8%	3.16µM*	-32.3%
Cc1cc(C(=O)N/N=C/c2c(CO)cnc(C)c2O)c2ccccc2n1	?	27.1%	-2.4%	?	-41.1%	-11.1%
Cc1ccc(-n2ncc3c(N4CCN(Cc5ccccc5)CC4)ncnc32)cc1C	?	-24.6%	.	-9.6%	.	-28.4%
O=C1N/C(=N/N=C/c2ccccc2O)SC1Cc1ccc(F)cc1 (configuration not stated)	?	?	8.91µM*	8.91µM*	2.82µM*	-29.1%
COCCOC1CCN(C(=O)c2cc(COc3ccc(-n4cncn4)cc3)on2)CC1	i	-2.6%	3.1%	3.1%	1.7%	14.2%
COc1ccc(C(=O)N/N=C/c2ccccn2)cc1OC	i	3.5%	?	-6.5%	?	-33.3%
Cc1ccc(OCC(=O)Nc2cccc(-c3nc4ccccc4s3)c2)cc1	i	?	.	18.9%	.	-18.1%
O=C(N/N=C/c1ccc2c(c1)OCO2)c1ccc2c(c1)OCCO2	i	-3.2%	?	27.3%	-31.3%	-16.2%
C=CCO/N=C(/C)c1c(O)c(CC)c(-c2ccccc2)n(-c2ccccc2)c1=O	i	0.0%	-13.6%	4.9%	33.5%	-24.3%
COCCN=C1NN=C(c2ccc(NC(C)=O)cc2)CS1	i	3.9%	2.9%	-17.3%	?	-1.7%
Clc1ccc(-c2csc(Nc3ccccc3)[n+]2Cc2ccco2)c(Cl)c1	i	?	-5.4%	.	17.2%	0.9%
Cc1ccc(C(=O)Nc2nc(-c3ccccc3)c(-c3ccccc3)o2)cc1	i	-15.3%	5.62µM*	-38.9%[11.3 µM]	5.01µM*	3.9%
CCCCCCCCCCCCC/C=C/[C@@H](O)[C@H](CO)NCCCCCCCC	.	.	7.9%	.	-8.9%	.
Cc1ccccc1OCC(=O)N/N=C/c1ccccn1	i	-26.1%	6.5%	4.3%	14.1µM*	-14.6%
Cc1ccc(Nc2c(-c3ccccn3)nc3cc(C)ccn23)cc1	?	?	?	3.55µM*	12.6µM*	-37.9%
Cc1cc(N2CCOCC2)ccc1/C=C\[N+](=O)[O-]	?	11.2µM*	10µM*	?	6.31µM*	17.8µM*
CCc1ccccc1NS(=O)(=O)c1ccc(-c2coc(C)n2)cc1	i	-18.7%	.	-14.6%	.	-19.4%
CCOc1ccc(NC(=O)C(=O)NCCc2ccccc2)cc1	i	0.2%	.	4.9%	.	30.5%
COc1cccc(NC(=S)NC2CC3CCCC(C2)N3CC(C)C)c1 (configuration not stated)	i	0.5%	6.9%	4.1%	10µM*	-44.1%
COc1ccccc1C1CN(CCNC(=O)c2ccccc2Cl)Cc2ccccc2O1 (configuration not stated)	i	.	.	.	.	.
S=C(Nc1ccc2[nH]ccc2c1)NC1CCCCC1	i	-1.6%	-16.0%	14.7%	11.2µM*	-67.0%
CC(C)CN(CC(C)C)C(=S)Nc1ccc(Cl)cc1	.	?	20µM*	-19.8%	3.98µM*	7.3%
Cc1ccccc1OCC(=O)NCC(c1ccc(Cl)cc1)N1CCOCC1 (configuration not stated)	?	?	.	-10.4%	.	-25.7%
Nc1[nH]c(C(=O)c2ccccc2)c(-c2ccccc2Br)c1C(=O)NCCc1c[nH]c2ccccc12	20µM*	.	.	?	.	.
SMILES	ATXN viability	TGFb SMAD3 inh	Gal4-VP16 FLuc	ATXN2 expr inh	RORg inh	HepG2 viability
COc1ccc(CCCc2nnc(SCC(=O)Nc3ccc(C)cc3C)o2)cc1	i	-19.3%	.	2.2%	.	-5.0%
CCc1cc(-c2nnn(CCC3COCCO3)c2C(C)(C)O)ccc1-c1cn(CCc2c[nH]c3ccccc23)nn1 (configuration not stated)	?	-11.0%	.	?	.	-40.8%
CCCCN(CCCC)C(=O)c1cc2c(=O)n3ccccc3nc2s1	.	-17.7%	.	.	.	-24.0%
CC[C@]1(c2ccccc2)NC(=O)NC1=O	.	.	-12.9%	.	-8.8%	.
Cc1cc(C(=O)Nc2ccccn2)cs1	i	0.4%	?	-19.3%	11.2µM*	-49.1%
CC(C)(O)[C@H]1CC[C@@](C)([C@H]2[C@@H](O)C[C@@]3(C)[C@@H]4C[C@H](O[C@@H]5O[C@H](CO)[C@@H](O)[C@H](O)[C@@H]5O)[C@H]5C(C)(C)[C@@H](O[C@@H]6OC[C@@H](O)[C@H](O)[C@@H]6O)CC[C@@]56C[C@@]46CC[C@]23C)O1	.	.	.	9.6%	.	.
O=C(Nc1nnc(-c2ccc(Cl)cc2)o1)c1nc2ccccc2s1	i	-3.5%	4.47µM*	-4.7%	4.47µM*	-11.4%
COc1ccc(N2CCN(CCCn3cnc4c(OC)ncnc43)CC2)cc1	i	-8.7%	.	8.2%	.	2.8%
CCC(CC)C(=O)OCc1cc(=O)n2nc(C3CC3)sc2n1	i	0.7%	.	0.6%	.	13.9%
CCCCNC(=O)CSc1nc2cc3c(cc2c(=O)n1CCCC(=O)NCc1ccc(OC)cc1)OCO3	.	-7.1%	.	.	.	0.4%
COCCNc1nnc(SCC(=O)NNC(=O)c2ccccc2)s1	i	-1.5%	7.7%	.	-2.3%	6.5%
CCOc1ccccc1N1CC(c2nc3ccccc3n2CCOc2ccc(OC)cc2)CC1=O (configuration not stated)	31.6µM*	?	.	?	.	12.6µM*
Cc1cs/c(=N/C(=S)Nc2ccccc2)n1C	i	-1.6%	10µM*	-12.5%	1.58µM*	12.7%
COc1ccc(C(=O)CNc2ccccc2Br)cc1	i	0.0%	?	8.1%	1.78µM*	-9.7%
COC(=O)c1ccccc1-c1ccc(/C=N/NC(N)=O)o1	i	3.1%	5.4%	3.3%	-3.8%	-0.2%
Cc1ccc(Cl)cc1NC(=S)NCCCSC1CCCCC1	i	11.2µM*	?	-10.2%	2µM*	-44.9%
CCCCc1ccc(NC(=O)Nc2cccnc2)cc1	i	-26.9%	5.1%	33.5%	42.4%	-41.7%
CC(CN1CCN(CCOCCO)CC1)CN1c2ccccc2Sc2ccc(Cl)cc21 (configuration not stated)	?	?	.	.	.	12.6µM*
CCOC(=O)N1CCC(N(CCN(C)C)C(=S)Nc2cccc(Cl)c2)CC1	i	-7.6%	-16.5%[10 µM]	-29.0%	-38.8%	6.6%
CSc1ccc(/C=C2\C=Cc3ccc([N+](=O)[O-])cc32)cc1	.	3.7%	.	.	.	-0.2%
CNC(=S)N/N=C(\C)c1cccc([N+](=O)[O-])c1	i	-7.0%	4.47µM*	-19.5%	3.55µM*	-2.5%
Cc1ccc(-n2[nH]c(=O)c3cccnc32)cc1	i	6.8%	5.2%	-0.4%	21.3%	-15.8%
CC(C)Nc1nc(Cl)nc(NC2CCCCC2)n1	?	-28.5%	-1.1%	16.7%	18.1%	-42.3%
Cc1oc(-c2ccccc2Cl)nc1CN1CCCC1c1ccc(F)cc1 (configuration not stated)	i	-23.2%	-11.5%	2.2%	11.2µM*	-54.5%
